# Compound activity as filed in PubChem BioAssay.
# Shown are actives, neighbours in structure and some others; about 19% of the full set was active somewhere.
# TDP1 inh: qHTS Assay for Inhibitors of Tyrosyl-DNA Phosphodiesterase (TDP1) | Tyrosyl-DNA phosphodiesterase 1 (Homo sapiens), Q9NUW8 | recombinant TDP1, AlphaScreen DNA substrate cleavage | Potency, µM (series often up to 130 µM), hits mostly inhibitors | 350,000 tested, 0.28% active; further: nearly all actives have a fitted effect of over 40% in size
# Target sequence (Q9NUW8 whole entry, looked up): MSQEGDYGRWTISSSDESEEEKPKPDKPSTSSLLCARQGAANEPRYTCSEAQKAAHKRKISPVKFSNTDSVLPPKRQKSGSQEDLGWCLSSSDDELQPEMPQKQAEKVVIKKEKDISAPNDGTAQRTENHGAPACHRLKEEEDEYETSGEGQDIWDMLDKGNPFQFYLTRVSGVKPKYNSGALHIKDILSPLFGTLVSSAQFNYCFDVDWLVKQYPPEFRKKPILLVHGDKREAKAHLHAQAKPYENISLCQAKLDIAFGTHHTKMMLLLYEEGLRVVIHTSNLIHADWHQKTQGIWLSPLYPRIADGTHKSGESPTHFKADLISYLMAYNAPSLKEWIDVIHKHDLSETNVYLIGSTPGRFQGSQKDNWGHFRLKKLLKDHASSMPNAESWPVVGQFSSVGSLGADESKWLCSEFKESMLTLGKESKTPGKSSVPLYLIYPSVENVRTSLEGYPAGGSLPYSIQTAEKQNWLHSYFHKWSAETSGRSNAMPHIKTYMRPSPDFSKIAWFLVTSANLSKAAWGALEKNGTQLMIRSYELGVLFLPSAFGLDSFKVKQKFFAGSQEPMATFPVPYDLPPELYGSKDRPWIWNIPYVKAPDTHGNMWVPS
#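 Compounds were preincubated with Tdp1 (1 nM final) for 15 min at room temperature before substrate (15 nM final) started a 5 min reaction; beads (10 ug/ml final) were then added for 10 min before AlphaScreen detection.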
# HepG2 tox: qHTS for Inhibitors of TGF-b: Cytotox Counterscreen; HepG2 CAGA-GFP viability, ATP luminescence, 18 h; Potency, µM (highest dose often 46.1 µM), actives largely listed as cytotoxic; 410,000 tested, 0.76% active
#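 CellTiter-Glo luminescence gave cytotoxicity after 18 hours at 37 degrees C. The cells were HepG2 CAGA-GFP in 1% FBS DMEM, stimulated with 500 pg/mL TGF-beta after compound addition. %Activity was normalised to no-cell wells (complete cell-killing) and DMSO (no toxicity), and curves were fitted and classified.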
# IL1B secr inh: qHTS for Inhibitors of Inflammasome Signaling: IL-1-beta AlphaLISA Primary Screen. THP-1 LPS/ATP IL-1B secretion, AlphaLISA, 16 h; stronger effect = lower value. activity change, % at 57.5 µM. 360,000 tested, 4.7% active. AID 743279, 2014; in the data active means activity change below about -50%; inconclusive means mostly about -30% to -49%
#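 THP-1 cells pretreated 1 hr with compounds (up to 57.5 uM final), then stimulated with LPS (250 ng/mL final) plus ATP (1.25 mM final); secreted IL-1B measured by AlphaLISA after 16 hr, decreased signal indicating inhibition.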
# TDP1 cell CPT: qHTS for Inhibitors of human tyrosyl-DNA phosphodiesterase 1 (TDP1): qHTS in cells in presence of CPT | AID 686979, 2013 | chicken DT40 Tdp1-/-;hTDP1 cells + 20 nM CPT, ATP luminescence, 48 h | 420,000 tested, 12% active | Potency, µM (series often up to 46.2 µM), hits mostly inhibitors; further: nearly all actives have a fitted effect of over 55% in size
#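 Chicken DT40 Tdp1-/- cells complemented with human TDP1, 400 cells/well, exposed to compounds plus 20 nM camptothecin for at least 48 h at 37 C; viability read as ATP content by CellTiter-Glo luminescence.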
# TDP1 cell noCPT: qHTS for Inhibitors of human tyrosyl-DNA phosphodiesterase 1 (TDP1): qHTS in cells in absence of CPT. DT40 Tdp1-/- hTDP1 cells, no CPT, ATP luminescence, 48 h. Potency, µM (series often up to 46.2 µM), hits mostly inhibitors. 420,000 tested, 15% active. AID 686978, 2013; further: nearly all actives have a fitted effect of over 55% in size
#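 Chicken DT40 Tdp1-/- cells stably complemented with human TDP1 were seeded at 400 cells/well with DMSO in place of 20 nM camptothecin. After compound pinning, cells grew at least 48 hr at 37 °C; viability read by CellTiter-Glo luminescence.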
# TGFb SMAD3 inh: qHTS for Inhibitors of TGF-b; HepG2 CAGA-GFP TGF-b/SMAD3 reporter, GFP fluorescence, 18 h; TGF-beta stimulated, 500 pg/mL final; Potency, µM (highest dose often 46.1 µM), actives largely listed as inhibitors; 410,000 tested, 1.2% active; AID 588855, 2011; further: nearly all actives have a fitted effect of over 65% in size
#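 Smad-responsive CAGA-GFP expression was quantified in HEPG2 cells exposed to compounds and 500 pg/mL final TGF-beta for 18 h at 37 degrees C; unstimulated wells defined full inhibition.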
# Hits are given with their value; – = inactive; ? = inconclusive; · = no result shown. Unless noted, the call rests on the fitted dose curve; in most records, active means well fitted curve in the direction sought with a large enough effect; inconclusive means small, poorly fitted or top-dose-only effect, or another doubt; inactive means no such curve, though single readings can be large; an effect the other way counts as inactive or inconclusive.
SMILES,TDP1 inh,HepG2 tox,IL1B secr inh,TDP1 cell CPT,TDP1 cell noCPT,TGFb SMAD3 inh
CCn1c(C)nc2cc(C(=O)NN=Cc3ccc([N+](=O)[O-])cc3)ccc21,45µM,–,–,–,–,–
Cc1ccc(S(=O)(=O)Nc2ccc3c(c2)C(=O)N([C@H](C)CO)C[C@H](C)[C@@H](CN(C)C(=O)NC2CCCCC2)OCCCC[C@@H](C)O3)cc1,·,–,–,21µM,13µM,–
CCOc1cc(/C=N/NC(=O)CNc2ccc(C)cc2)ccc1OC(=O)c1ccccc1,–,–,?,29.1µM,?,–
COc1ccc(N2CCN(CCC(O)c3ccc4ccccc4c3)CC2)cc1 (centres undefined),·,–,–,?,?,–
O=C(c1cccc(S(=O)(=O)NCc2ccccc2)c1)N1CCN(c2ccccc2)CC1,–,–,–,6.51µM,5.17µM,?
N#CCCn1c(=O)c(CCc2ccccc2)nc2cnc(Nc3ccccc3)nc21,·,·,·,–,–,·
C/C(=N/O)c1ccc2c(c1)OCCOCCOc1cc(/C(C)=N/O)ccc1OCCOCCO2,–,–,–,?,16µM,–
Cc1csc(NC(=O)[C@@H](NC(=O)c2ccccc2)C(C)C)n1,–,–,–,?,8.2µM,–
C=C1N(C)c2cc([N+](=O)[O-])c(N)cc2C1(C)C,–,–,-53.2,–,–,–
Cc1onc(C(=O)NC2CCCCC2)c1[N+](=O)[O-],–,–,–,?,?,–
CCc1cccc(NC(=O)c2sc3nc4n(c(=O)c3c2C)CCC4)c1,–,–,–,?,?,–
CCOC(=O)c1c(NC(=O)CSC2=NN3CCCC(=O)N=C3S2)sc2c1CCCCC2,–,–,–,20.6µM,?,–
Cc1ccc(Cl)cc1N1CCN(S(=O)(=O)c2c(C)[nH]c(C)c2C(=O)N2CCCC2)CC1,–,–,–,?,?,–
CCOc1ccc(N2C(=O)CC(Sc3nc(C)cc(C)n3)C2=O)cc1 (centres undefined),–,–,–,–,–,–
Cc1cnc(CNc2nc(-c3ccccc3Cl)nc3ccccc23)cn1,·,·,·,–,–,·
N#C/C(=C\c1ccccc1[N+](=O)[O-])C(=O)NCc1ccccc1,–,–,–,–,21µM,–
COc1ncc2nc(-c3ccccc3)c(=O)n(CCc3ccccc3)c2n1,·,·,·,–,–,·
Cc1onc(-c2ccccc2)c1C(=O)NC(C)CCc1ccccc1 (centres undefined),–,–,–,–,?,–
O=C(NCCc1ccccn1)c1cc(-c2cccc3ccccc23)nc2ccccc12,–,–,–,26µM,?,–
O=C(CSc1nc2ccccc2n1Cc1ccccc1F)NCc1ccccc1,–,–,·,?,16µM,–
OC[C@@H]1CN(Cc2cccc3ccccc23)C[C@H](n2cnc3c(NCc4ccco4)ncnc32)O1,·,–,?,21µM,21µM,–
NC(=S)NCCC[C@H](N)C(=O)O,–,·,·,–,–,·
CCOc1ccccc1CNC(=O)c1cnc2sc(N3CCOCC3)nn2c1=O,–,–,·,–,–,–
CCn1c(=O)cc(OCC(=O)NCCC(C)C)c2ccccc21,–,–,–,29.1µM,?,–
Cc1cc(C(=O)c2ccccc2)c(NC(=O)CN2CCOCC2)s1,–,–,–,–,–,–
CC(C)CCNC(=O)c1ccc(Cn2c(=O)c3cccn3c3cccnc32)cc1,–,–,·,?,0.517µM,–
CCOC(=O)c1sc2ccccc2c1S(=O)(=O)N1CCN(c2ccccc2)CC1,–,–,·,?,?,–
